# Experimental data as given in PubChem BioAssay (NCI).
# About 83,000 compounds went through this panel and 20% of them were active in at least one assay; those are over-represented in the sample as a whole.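 Step 1: grow cells in 96-well plates. Step 2: add test compound at a single concentration. Step 3: incubate 48 h. Step 4: record percent growth.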 A number with no mark means an inactive call. Active and inactive are the calls of the source. The calls were made as follows: active = growth percent below 10; inactive = the rest.
# How the values were obtained:
# Assay in all cases: NCI-60 one-dose screen, 48 h (100 = growth as untreated, 0 = no growth, -100 = all killed)
# Details in all cases: 10 µM unless noted
# [1] = tested on: HCT-15 colon
# [2] = tested on: HT29 colon
# [3] = tested on: SNB-75 CNS
# [4] = tested on: SNB-19 CNS
# [5] = tested on: U251 CNS
# [6] = tested on: PC-3 prostate
# [7] = tested on: SK-MEL-5 melanoma
# [8] = tested on: UACC-62 melanoma
# [9] = tested on: LOX IMVI melanoma
# [10] = tested on: SK-MEL-28 melanoma
Compound,growth [1],growth [2],growth [3],growth [4],growth [5],growth [6],growth [7],growth [8],growth [9],growth [10]
C/C(=N\Nc1ccc(C(=O)O)cc1)c1cnn(-c2cc(=O)[nH]c3ccc(C)cc23)c1C,97.4%,100%,91.9%,97.5%,102%,88.8%,97.9%,91.5%,94.9%,107%
Cc1[nH]nc2ccc3nc(-c4cn[nH]c4C(F)(F)F)c4c(c3c12)CCCC4,-4.58% (active),5.08% (active),-9.8% (active),3.47% (active),7.24% (active),4.97% (active),-51.2% (active),-57.3% (active),-39.9% (active),-20.1% (active)
O=C(CSc1nnc(-c2ccc(-c3nc4ccccc4[nH]3)cc2)o1)Nc1ccc(Br)cc1,17.5%,22.6%,63.3%,-46.2% (active),-81.6% (active),12.4%,21.6%,30.5%,-85.5% (active),-63.6% (active)
N#CC1=C(c2cccs2)Nc2c(c(-c3ccccc3)nn2-c2ccccc2)C12C(=O)Nc1ccccc12 (stereo not given),11.9%,6.67% (active),60.5%,25.4%,11.6%,6.98% (active),23.9%,48.5%,61.6%,15.2%
COc1ccc(N=Nc2c(N)nn3c(N)c(C#N)c(-c4ccc(F)cc4)nc23)cc1,86.1%,84.6%,82.4%,59.5%,48.7%,67%,34.7%,61.5%,75.1%,90.5%
O=C(c1ccc(O)cc1)C1[C@H](c2ccc(Cl)cc2)[C@@H](c2ccccc2)NC12C(=O)Nc1ccccc12 (stereo not given in full),-70.8% (active),-66.3% (active),43.5%,13.2%,-0.272% (active),1.61% (active),-92.9% (active),-22.4% (active),-100% (active),17.9%
COc1cc2cc(C(=O)N3C[C@@H](CCl)c4c3cc(OC(=O)N(C)CCSSCCN3CCOCC3)c3ccccc43)[nH]c2c(OC)c1OC,-11.1% (active),-10% (active),-74.6% (active),-99.6% (active),-24.1% (active),-12.2% (active),-46.5% (active),-80.3% (active),-69.2% (active),-60.7% (active)
COc1ccc(CCC2NCCc3c(Br)c4c(c(OC)c32)OCO4)cc1 (stereo not given),7.93% (active),2.11% (active),-4.42% (active),12.1%,7.13% (active),26.5%,-17% (active),-32.5% (active),-27.5% (active),1.12% (active)
CC(C)(C)c1cc(-c2cc(-c3ccccc3)[nH]c(=O)c2C#N)cc(C(C)(C)C)c1,56.6%,88.8%,-32% (active),25.7%,-22% (active),53.3%,74.5%,68.3%,49.2%,78.5%
O=[N+]([O-])c1cccc(-c2nnc3c(/C=C/c4ccc(F)cc4)nc4ccccc4n23)c1,85.8%,98.5%,54.1%,92.5%,95.9%,103%,90.9%,85.1%,98.5%,107%
C[C@H](NC(=O)c1ccc2c(-c3ccc(C(F)(F)F)cc3)cccc2c1)c1ccccn1,20.4%,26.6%,87.3%,42%,42.3%,34.2%,34.7%,60.3%,43.7%,74.6%
O=C(Nc1nc2ccc([N+](=O)[O-])cc2s1)Nc1ccc(Cl)cc1Cl,49.1%,64.7%,-24.4% (active),46.6%,11.4%,47.3%,27.5%,56%,34.8%,79.5%
Clc1ccc(CNc2nc(SCCN3CCOCC3)nc3c2cnn3CC(Cl)c2ccc(Br)cc2)cc1 (stereo not given),1.95% (active),-51.5% (active),76.2%,50.4%,38.3%,34.3%,42.3%,57.5%,30.9%,56.2%
NNc1ncnc2sc3c(c12)CCN(Cc1ccccc1)C3,32.9%,20.7%,80.7%,69.4%,51.4%,59.5%,48%,53.1%,39.7%,73%
COc1cc(/C=C/C(=O)c2cnn(-c3cc(=O)[nH]c4ccc(Br)cc34)c2C)cc(OC)c1OC,-54.9% (active),-58.7% (active),9.81% (active),-2.48% (active),-76.7% (active),-23.9% (active),-96.2% (active),-71.7% (active),-89.8% (active),-53% (active)
CNS(=O)(=O)N1CCc2c(Br)c3c(c(OC)c2C1CCc1ccccc1)OCO3 (stereo not given),2.11% (active),-25.4% (active),-38.4% (active),4.35% (active),-63.6% (active),4.03% (active),-100% (active),-78.7% (active),-95.1% (active),-77.9% (active)
N#Cc1cc(-c2ccc3ncnc(N4CCc5cc(F)c(Cl)cc54)c3c2)cnc1N,23.3%,34.2%,24.9%,57.9%,57%,33.8%,55.9%,56.7%,28.4%,61.2%
Nc1nn2c(-c3cc4cc(Br)ccc4oc3=O)ccnc2c1N=Nc1ccc(S(N)(=O)=O)cc1,103%,92.4%,116%,41.6%,28.1%,87.5%,63.7%,83.7%,63.8%,80.7%
COc1cc(/C=C/C(=O)c2ccc(S(=O)(=O)NCCNc3nc(N(C)C)nc(N4CCOCC4)n3)cc2)cc(OC)c1OC,-100% (active),-100% (active),20%,29.1%,-100% (active),-76.5% (active),18.8%,-21.7% (active),-100% (active),-100% (active)
O=C(c1ccc(Cl)cc1)C1[C@H](c2ccccc2Cl)[C@@H](c2ccccc2)NC12C(=O)Nc1ccc(Br)cc12 (stereo not given in full),-83.8% (active),-82.3% (active),-28.7% (active),-54.6% (active),-71.6% (active),-27.9% (active),-95.5% (active),-86.2% (active),-100% (active),-95.4% (active)
Cc1nn(-c2ccccc2)c2nc(C)n(C(=O)N/N=C/c3cccc([N+](=O)[O-])c3)c(=O)c12,63.5%,88.6%,75.4%,94.1%,93.1%,92.9%,90.7%,73.5%,82.7%,97.8%
N#Cc1c(-c2ccc(F)cc2)nc(SCc2ccc(F)cc2)nc1N1CCNCC1,-42.8% (active),-79.1% (active),19.3%,49.6%,-95.5% (active),11.3%,-67.4% (active),-91.6% (active),-100% (active),-97.6% (active)
Cc1ccc(-c2cc(-c3ccccc3)[nH]c(=O)c2C#N)cc1,71%,114%,99.4%,84.3%,90.8%,83.7%,90%,84.6%,83%,109%
COc1ccc(NC(=O)N/N=C/c2c[nH]c3ccccc23)cc1,26.2%,2.49% (active),19.6%,47.3%,28.3%,48.7%,20.5%,25.5%,28%,67.9%
O=C(COc1ccc(/C=C2/C(=O)Nc3ccc(Cl)cc32)cc1)Nc1ccc(Br)cc1,-23% (active),-51.3% (active),-57% (active),5.08% (active),-88.4% (active),-38.9% (active),-14.8% (active),0.1% (active),-89.4% (active),-26.7% (active)
Cc1ccc(C(=O)Nc2cc(-n3cnc(F)c3)cc(C(F)(F)F)c2)cc1C#Cc1cnc2cccnn12,36.2%,35.4%,132%,106%,83.7%,89.8%,38.3%,26%,22%,29.3%
